MLL AF4-AF9 inh = inhibitors of human MLL-AF4/AF9 interaction; P42568; AlphaScreen, biotin-AF4 peptide binding to FLAG-AF9; inhibition, % at 10 µM; actives 0.47% (n = 350,000); AID 651704;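 active means every replicate reaching a set inhibition limit, whatever the replicate mean, cut at about 25% in these data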
dFosB act = activators of mouse delta FosB homodimer | P13346 | purified delta FosB, TAMRA-CDK5 oligo fluorescence polarization; percent of positive-control signal above neutral wells | activation, % at 25 µM | actives 0.99% (n = 340,000) | AID 493131;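 active means mean activation above about 17%, with every replicate also reaching it, limit read from the data, passing the limit was not always enough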
Target sequence (P13346 whole entry, looked up): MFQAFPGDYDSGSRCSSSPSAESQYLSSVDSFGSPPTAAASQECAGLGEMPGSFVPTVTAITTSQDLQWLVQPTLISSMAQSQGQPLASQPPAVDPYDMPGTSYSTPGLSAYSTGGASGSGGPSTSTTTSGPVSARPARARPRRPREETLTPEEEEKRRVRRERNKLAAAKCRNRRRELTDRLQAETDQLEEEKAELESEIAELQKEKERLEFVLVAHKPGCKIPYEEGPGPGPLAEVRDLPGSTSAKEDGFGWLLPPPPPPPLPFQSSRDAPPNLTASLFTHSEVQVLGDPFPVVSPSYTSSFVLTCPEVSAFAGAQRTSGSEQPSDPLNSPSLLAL
RAD52 inh = inhibitors of human RAD52 DNA annealing; AID 651710; recombinant RAD52 DNA annealing, FRET fluorescence; actives 0.46% (n = 360,000); P43351; inhibition, % at 18.7 µM;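 active means every replicate showing at least 50% inhibition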
GSIS activator = GLuc luminescence reporter in INS-1E cells, primary screen for activators of glucose-dependent secretion of insulin. actives 0.61% (n = 370,000). activation, % at 16.6 µM. INS-1E GLuc reporter insulin secretion, 2-3 h. AID 743287;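 active means lowest replicate activation of at least 40%, so every replicate reaches that level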
RAD54 branch = RAD54 (human) branch migration inhibition. RAD54 Holliday junction branch migration, FAM/BHQ fluorescence. inhibition, % at 10.4 µM. actives 0.14% (n = 360,000). AID 602329;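 active means mean normalized replicate activity at least 40 and at least half of replicates scoring 40 or more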;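 further: inhibitors cause a drop in the FAM fluorescence signal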
DENV2 CPE rescue = DENV2-induced cell death inhibition; DENV2-infected cells, cytopathic effect rescue, plate reader; CPE inhibition, % at 9.99 µM; actives 1.7% (n = 350,000); AID 651640; in the data active means CPE inhibition above about 20%, passing the limit was not always enough; tested in BHK-21 cells
Numbers stand for hits. This is a sample that favours compounds with a hit; in the whole collection about 3.1% have one here.

How did COc1ccc(S(=O)(=O)Nc2ccc3c(c2)C(=O)N([C@@H](C)CO)C[C@@H](C)[C@H](CN(C)C(=O)Nc2ccc4c(c2)OCO4)OCCCC[C@H](C)O3)cc1 do in these assays?
MLL AF4-AF9 inh: inactive; RAD52 inh: inactive; GSIS activator: inactive; RAD54 branch: inactive; DENV2 CPE rescue: inactive

Results for COc1cccc(NC(=O)c2nc(S(C)(=O)=O)ncc2Cl)c1 ?
MLL AF4-AF9 inh: inactive; dFosB act: inactive; RAD52 inh: inactive; GSIS activator: 54.4; RAD54 branch: inactive; DENV2 CPE rescue: inactive

How did Cc1noc(C)c1NC(=O)N(C)C[C@@H]1Oc2cc(C#CCC(C)C)ccc2S(=O)(=O)N([C@H](C)CO)C[C@H]1C do in these assays?
MLL AF4-AF9 inh: 30; RAD52 inh: inactive; GSIS activator: inactive; RAD54 branch: inactive; DENV2 CPE rescue: inconclusive

Results for Cc1ccc(S(=O)(=O)/N=C2\CN(C)C(=O)N2C)cc1 ?
MLL AF4-AF9 inh: inactive; dFosB act: inactive; RAD52 inh: inactive; GSIS activator: 45; DENV2 CPE rescue: inactive

How did C[C@H]1CN([C@@H](C)CO)C(=O)Cc2cc(NC(=O)Cc3cn(C)c4ccccc34)ccc2O[C@H]1CN(C)S(C)(=O)=O do in these assays?
MLL AF4-AF9 inh: inactive; RAD52 inh: inactive; GSIS activator: inactive; RAD54 branch: inactive; DENV2 CPE rescue: inactive

Results for Cc1noc(C)c1S(=O)(=O)Nc1ccc2c(c1)C(=O)N([C@H](C)CO)C[C@@H](C)[C@H](CN(C)C(=O)CCC(F)(F)F)OCCCC[C@@H](C)O2 ?
MLL AF4-AF9 inh: inactive; RAD52 inh: inactive; GSIS activator: inactive; RAD54 branch: inactive; DENV2 CPE rescue: inactive

What do the screens show for `COc1ccc(CNC(=O)C[C@@H]2CC[C@@H](NS(=O)(=O)c3cccc(OC)c3)[C@H](CO)O2)cc1`?
MLL AF4-AF9 inh: inactive; RAD52 inh: inactive; GSIS activator: inactive; RAD54 branch: inactive; DENV2 CPE rescue: inactive

Results for C[C@H](CO)N1C[C@H](C)[C@@H](CN(C)Cc2ccc(-c3ccccc3)cc2)Oc2ccc(N(C)C)cc2C1=O ?
MLL AF4-AF9 inh: 29; RAD52 inh: inactive; GSIS activator: inactive; RAD54 branch: inactive; DENV2 CPE rescue: inconclusive

How did C[C@@H]1CN([C@@H](C)CO)S(=O)(=O)c2ccc(C#C[C@@H](C)O)cc2O[C@H]1CN(C)C(=O)C1CCCCC1 do in these assays?
MLL AF4-AF9 inh: inactive; RAD52 inh: inactive; GSIS activator: inactive; RAD54 branch: inactive; DENV2 CPE rescue: inactive

Results for CCOC(=O)C1=C(C)NC(=S)N(C(C)=O)C1c1ccc(Cl)cc1 (stereo not drawn) ?
dFosB act: inactive; GSIS activator: inactive; RAD54 branch: inactive

Results for CN(CC(=O)Nc1ccc(F)c(F)c1F)C(=O)c1cc(-c2ccncc2)nc2ccccc12 ?
MLL AF4-AF9 inh: inactive; dFosB act: inactive; RAD52 inh: inactive; GSIS activator: inactive; RAD54 branch: inactive; DENV2 CPE rescue: inactive

Results for CN1C(=O)N[C@@H]2c3ccccc3O[C@@]1(C)[C@@H]2COC(=O)c1ccc([N+](=O)[O-])cc1 ?
MLL AF4-AF9 inh: inactive; RAD52 inh: inactive; DENV2 CPE rescue: 38.3

How did Cc1cc(C)c2nc(/N=C(\N)NC(=O)c3ccccc3)nc(C)c2c1 do in these assays?
MLL AF4-AF9 inh: inactive; dFosB act: inactive; RAD52 inh: inactive; GSIS activator: inactive; RAD54 branch: inactive; DENV2 CPE rescue: inactive

What do the screens show for `C[C@H]1CN([C@@H](C)CO)S(=O)(=O)c2ccc(C#Cc3ccc(F)cc3)cc2O[C@H]1CN(C)CC1CC1`?
MLL AF4-AF9 inh: inactive; RAD52 inh: inactive; GSIS activator: inactive; RAD54 branch: inactive; DENV2 CPE rescue: inactive

What do the screens show for `CN(C)CCN1C(=O)c2cccc3cc([N+](=O)[O-])cc(c23)C1=O`?
MLL AF4-AF9 inh: inactive; dFosB act: 49; RAD52 inh: inactive; DENV2 CPE rescue: inactive

What do the screens show for `COc1ccc(CNC(=O)CN2C(=O)NC3(CCCCCC3)C2=O)cc1`?
MLL AF4-AF9 inh: inactive; dFosB act: inactive; RAD52 inh: inactive; GSIS activator: 62; RAD54 branch: inactive; DENV2 CPE rescue: inactive

What do the screens show for `CN1CCN(C(=O)C[C@H]2CC[C@@H]3[C@@H](COc4ccc(NC(=O)C5CCOCC5)cc4C(=O)N3C)O2)CC1`?
MLL AF4-AF9 inh: inactive; RAD52 inh: inactive; GSIS activator: inactive; RAD54 branch: inactive; DENV2 CPE rescue: inactive

Results for Cc1ccc(S(=O)(=O)C2CS(=O)(=O)CC2O)cc1 (stereo not drawn) ?
dFosB act: inactive; RAD54 branch: inactive

Results for Clc1ccc(C=Cc2ccccn2)c(Cl)c1 ?
MLL AF4-AF9 inh: inactive; dFosB act: inactive; RAD52 inh: inactive; RAD54 branch: inactive; DENV2 CPE rescue: 38

Screening results (PubChem)
